# These entries were drawn from the full list.
# aSyn UTR act: Activators via SNCA 5'UTR binding, MLPCN; alpha-synuclein 5'UTR reporter, activators screen; activity score, % (tested at 7.5 µM), hits read low; 300,000 compounds, 7.1% hits; AID 1814; in the data active = activity score below about -60%
# Active calls of the source: *.
SMILES,aSyn UTR act
COC(=O)c1cc(C(=O)N2CCN(c3cccc(C)c3C)CC2)cc([N+](=O)[O-])c1,78
Cc1ccc(N(C(=O)Nc2ccccc2)C2=NCC(C)S2)cc1 (stereo not drawn),-62*
Cc1cc2nc(-c3cccc(NC(=O)c4ccc(Br)o4)c3)oc2cc1C,-77*
O=c1[nH]c2ccc(NCc3ccc(OCc4ccccc4Cl)cc3)cc2[nH]1,-80*
Cc1ccccc1CSc1nnc(-c2ccccn2)n1C,-104*
COc1c(O)ccc(/C=C(\C#N)c2nc3ccccc3[nH]2)c1[N+](=O)[O-],-92*
COc1ccccc1C(=O)n1nc(-c2ccccc2)nc1NCc1ccco1,-88*
CN(CC(=O)NCCc1ccccc1)Cc1ccco1,-81*
CN(C)N1C(=O)/C(=C/c2ccco2)SC1=Nc1ccccc1,-64*
Cc1ccc(O)c(Nc2ncnc3ccccc23)c1,-96*
C=CCNC(=O)c1ccc(OC2CCN(S(=O)(=O)N(C)C)CC2)cc1,-162*
CC(=O)C1=C(C)OC(N)=C(C#N)C1c1cc2cc(C)c(C)cc2nc1Cl (stereo not drawn),-68*
COc1ccc(C(=O)C[n+]2ccccc2/C=N/O)cc1,-82*
Nc1nc(Nc2ccc(Cl)cc2)nc(NCc2ccco2)c1[N+](=O)[O-],-75*
Cc1cccc(NC(=O)c2onc3c2CCCC3)n1,86
O=[N+]([O-])c1ccc(O)c(/C=N/Nc2ccccn2)c1,95
Cc1ccc(C(=O)O/N=C/c2c(N3CCOCC3)n(C)c3ccccc23)cc1,77
CCc1ccc(NC(=O)C(=O)NCc2ccccn2)cc1,-144*
C=CCNC(=S)Nc1ccc(N(C)C)cc1,-70*
N#Cc1ccsc1NC(=O)COc1ccc(-c2nnco2)cc1,-96*
NC(=O)c1sc2nc(-c3ccco3)ccc2c1N,-62*
COCC1CCN(Cc2nc(-c3ccc4c(c3)OCO4)no2)C1 (stereo not drawn),-114*
COc1cc(SC)ccc1C(=O)Nc1ccc2c(c1)CCC2,-119*
Cc1ccc(C(=O)N/N=C2\SCC(=O)N2c2cc(C)ccc2C)cc1,-94*
COc1ccc(C2(C)NC(=O)N(CC(=O)Nc3ccc(-c4nc5ccc(C)cc5s4)cc3)C2=O)cc1 (stereo not drawn),-191*
SMILES,aSyn UTR act
COc1ccc(CC(=O)O/N=C(\N)c2ccc(OC)cc2)cc1,-86*
Cc1ccc(/C=N/Nc2ncc(Cl)cc2Cl)s1,-148*
Cc1ccc(C(c2cc(Cl)c3cccnc3c2O)N2CCN(C)CC2)cc1 (stereo not drawn),66
O=Cc1[nH]c2ccccc2c1N(C(=O)CCl)c1ccc([N+](=O)[O-])cc1,84
COc1ccccc1C(=O)COC(=O)c1ccc(N(C)C)cc1,-218*
OCc1cn(-c2ccccc2)nc1-c1cc2ccccc2o1,-179*
COc1ccc(CCc2nnc(CCC(=O)NCc3cc(C(C)C)no3)o2)cc1,-99*
N/C(=N\OC(=O)/C=C/c1ccccc1Cl)c1cccnc1,-248*
O=C(Nc1ccc(N2CCOCC2)c(Cl)c1)c1ccccc1Cl,-66*
CCOc1ccc(NC(=O)c2nn(C)cc2Br)cc1,-154*
O=C(Nc1cccc(-c2csc(Nc3ccc(Cl)cc3)n2)c1)c1cccc(C(F)(F)F)c1,-71*
Nc1nnc(C(=O)c2ccccc2N)s1,-123*
CCOc1ccc(NCc2nc3ccccc3n2CCOc2ccccc2)cc1,-67*
CCCCNC(=O)c1cc(-c2ccc(F)cc2)on1,-592*
CC1=NN(c2nc(-c3ccc(C)cc3)cs2)C(=O)C1N=Nc1ccc(C(N)=O)cc1 (stereo not drawn),86
Oc1ccc(Nc2nc(-c3ccc(O)cc3)cs2)cc1,-219*
Cc1ccc(/C=C/C(=O)Nc2nccs2)o1,-157*
CC(=O)c1ccc(NC(=S)NNC(=O)c2ccncc2)cc1,-70*
CC(C)COc1ccc(-c2nnn(CC(=O)N3CCCC3)n2)cc1,-89*
N/C(=N\OC(=O)c1ccc([N+](=O)[O-])cc1)c1ccc(Br)cc1,-81*
O=C(N/N=C/c1ccc(OCc2ccccc2)cc1)c1cc[n+](Cc2ccccc2)cc1,-77*
CCc1ccc(NC(=O)CCC(=O)Nc2nnc(C(F)(F)F)s2)cc1,-73*
CCCCCCSc1ccc(-c2nc3ccccn3c2NCCCC)cc1,-113*
O=C(Nc1ccccc1)C(=O)Nc1ccc2c(c1)N(C(=O)C1CC1)CCC2,-121*
CCN(CC)CCNc1ccnc2cc(Cl)ccc12,-62*
SMILES,aSyn UTR act
Cc1cccc(-c2nnc(-c3ccccc3)o2)c1,-127*
FC(F)(F)c1cnc2c(-c3ccccc3)n[nH]c2c1,-130*
c1ccc(-c2nnc(SCCC3OCCCO3)o2)cc1,-111*
CN(C)c1ccc(NC(=O)Nc2cccc(Cl)c2)cc1,-138*
Clc1cccc(Cl)c1/C=C/c1ccn[nH]1,-232*
Cc1ccc(-c2nc(C#N)c(NCc3ccco3)o2)cc1,-145*
C(=N\Nc1ccc2nncn2n1)/c1ccccn1,67
COc1ccccc1N1CCN(C(=O)c2c(-c3ccccc3)noc2C)CC1,-78*
O=C(Nc1nnc(CCN2CCOCC2)s1)c1ccccc1,-67*
c1ccc2[nH]c(-c3cscn3)nc2c1,-99*
CCC(NC(=O)c1cc(COc2ccc(OC)cc2Cl)on1)c1ccncc1 (stereo not drawn),-71*
C=CCNc1nc(N)c([N+](=O)[O-])c(Nc2ccccc2OC)n1,61
O=C(NC1CCCCCC1)c1c(O)c2ccccc2[nH]c1=O,-132*
O=C(NC(=S)NC1CCCC1)c1ccccc1,-126*
CCOC(=O)c1ccc2ncc(-c3ccccc3)nc2c1,-160*
CC(C)(C)c1ccc(Cn2cnc(-c3ccc([N+](=O)[O-])cc3)c2)cc1,-119*
Fc1cccc(CSc2ccc(-c3ccco3)nn2)c1,-176*
CCCCc1ccc(NC(=O)CC(C)C)cc1,-70*
CC(=O)Nc1ccc2nc(NC(=O)c3ccc([N+](=O)[O-])o3)sc2c1,-100*
O=C(O)CC1=C(Nc2ccccc2)C(=O)N(c2ccccc2)C1c1ccc(F)cc1 (stereo not drawn),-83*
Cc1cccc(N=C2NN=C(c3c(C)[nH]c4ccccc34)CS2)c1,-90*
Cc1ccc(NC(=O)NCCN2C(=O)C3C4C=CC(C4)C3C2=O)cc1 (stereo not drawn),-81*
Cc1cccc(/C(N)=N/OC(=O)c2ccco2)c1,-109*
Cc1[nH][nH]c(=O)c1C=Nc1ccc(C(F)(F)F)cc1,-77*
Cc1cnc(C(=O)Nc2ccc(N3CCN(C(=O)OC(C)(C)C)CC3)cc2)cn1,-89*
SMILES,aSyn UTR act
CCOC(=O)C1CCCN(Cc2cc(=O)oc3cc(C)ccc23)C1 (stereo not drawn),-75*
CCN(CC)CCNc1cc(C)nc2c1C(=O)C(=O)C=C2N1CCCCC1,81
COc1cccc(-c2nn(C)c3sc(C(=O)Nc4ccc5c(c4)OCCO5)cc23)c1,-101*
c1ccc2sc(N3CCOCC3)nc2c1,-65*
CN(C)c1ccc(NC(=O)c2ccc(COc3cccc(Cl)c3)o2)cc1,-112*
CCCCN(C)S(=O)(=O)c1ccc(C(=O)Nc2nnc(-c3cccs3)o2)cc1,81
CN(C)S(=O)(=O)c1ccc(C(=O)NCCOc2ccccc2)cc1,-106*
c1cc2c(cc1-c1csc(NNC3=NCCCCC3)n1)OCCO2,-70*
C/C(=N\Nc1ccc(Cl)cc1)c1ccccn1,-138*
C/C(=N\NC(=O)c1ccccn1)C12CC3CC(CC(C3)C1)C2,-131*
O=C(O)c1ccc(/C=N/Nc2ccc(C(F)(F)F)cn2)cc1,-172*
COC(=O)/C(=C\C(=O)c1ccccc1)Nc1cccc(C(F)(F)F)c1,-185*
COc1cc(C(=O)NCC(=O)N2CCN(S(=O)(=O)c3cc(C)ccc3C)CC2)cc(OC)c1OC,-75*
Cc1ccc(-c2[nH]n3c(=O)c4c(nc3c2C)CCCC4)cc1,-75*
CCn1cc(Br)c(-c2nc3ccccc3c(=O)n2N)n1,-100*
